Source: PubChem BioAssay
Only some compounds are listed: those with a hit (about 3.1% of all), similar ones and a draw of the others.
FBA Mtb inh: inhibits M. tuberculosis FBA enzyme; P9WQA3; inhibition, % at 1 µM; purified M. tuberculosis FBA, fluorescence read-out; 360,000 tested, 2.3% active;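 further: 0% = vehicle and 100% = reference inhibitor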
Target sequence (P9WQA3 whole entry, looked up): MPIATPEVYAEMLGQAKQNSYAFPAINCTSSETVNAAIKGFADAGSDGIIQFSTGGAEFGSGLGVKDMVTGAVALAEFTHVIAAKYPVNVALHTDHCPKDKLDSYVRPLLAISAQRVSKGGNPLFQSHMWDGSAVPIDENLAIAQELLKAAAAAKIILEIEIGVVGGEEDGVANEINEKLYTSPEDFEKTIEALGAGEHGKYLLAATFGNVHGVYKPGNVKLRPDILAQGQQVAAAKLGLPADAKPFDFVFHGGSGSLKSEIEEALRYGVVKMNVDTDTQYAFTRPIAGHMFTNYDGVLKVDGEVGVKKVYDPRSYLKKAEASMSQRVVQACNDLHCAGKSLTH
3CLpro inhibitor: SARS-CoV 3CLpro protease inhibition; 290,000 tested, 0.14% active; P0C6X7; AID 1706; inhibition, % at 6 µM; recombinant SARS-CoV 3CLpro, quenched FRET peptide cleavage; in the data active means inhibition above about 12%
BioA inh: inhibitors of Mycobacterium tuberculosis BioA enzyme; 360,000 tested, 0.096% active; purified M. tuberculosis BioA enzyme, plate reader; AID 602481; inhibition, % at 9.99 µM; in the data active means inhibition above about 40%
GDH-TPI counter-1: inhibits GDH-TPI coupling enzymes, artifact for Mtb FBA screen; GDH-TPI coupled enzyme counterscreen, NADH absorbance; inhibition, % at 4.8 µM; 360,000 tested, 1.2% active; AID 588335; in the data active means inhibition above about 30%;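 further: 0% = DMSO wells and 100% = wells lacking the enzyme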
FadD28 binding: inhibitors of Mycobacterium tuberculosis FadD28 bisubstrate binding | FadD28 bisubstrate probe binding, fluorescence polarization | inhibition, % at 12.5 µM | 360,000 tested, 0.22% active | AID 588549; in the data active means inhibition above about 8.5%, passing the limit was not always enough
Mtb FBA confirm: confirmation of M. tuberculosis fructose-bisphosphate aldolase inhibitors; AID 651616; inhibition, % at 1 µM; shares compounds with FBA Mtb inh; 5,600 tested, 78% active; purified M. tuberculosis FBA, fluorescence read-out;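 further: 0% = vehicle wells and 100% = reference inhibitor wells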
GDH-TPI counter-2: GDH-TPI inhibition counter-screen for FBA inhibitors; shares compounds with FBA Mtb inh; GDH-TPI coupled enzyme counterscreen, fluorescence; inhibition, % at 1 µM; 5,600 tested, 81% active; AID 652141; in the data active means inhibition above about 10%
GDH-TPI DR: GDH-TPI dose response counter-screen for Mtb FBA; GDH-TPI coupled enzyme assay, fluorescence, artifact counterscreen; 170 tested, 79% active; shares compounds with FBA Mtb inh; IC50, µM; call rule not given here
* = called active by the depositor. Unless noted, no stated cut-off is given here; in the data, active means inhibition above about 27%; inactive means the rest.

Screening COc1ccc2oc(C(=O)OCC(=O)NC3CCCCC3)c(C)c2c1 returned FBA Mtb inh 39*, BioA inh -1, GDH-TPI counter-1 10, FadD28 binding 1, Mtb FBA confirm 90* and GDH-TPI counter-2 78*.
O=C(CN1CCOCC1)NCC[C@H]1CC[C@@H](NS(=O)(=O)c2ccc(Cl)cc2)[C@@H](CO)O1 was read as BioA inh -3.
Screening CCCc1cn(CC[C@@H]2CC[C@H](NC(=O)Nc3ccccc3F)[C@@H](CO)O2)nn1 returned BioA inh 3.
`Nc1c(C(=O)Nc2ccc(Cl)cc2)sc2nc(N3CCOCC3)c3c(c12)CCCC3` gave FBA Mtb inh 37*, 3CLpro inhibitor -3, BioA inh 1, GDH-TPI counter-1 15, FadD28 binding -2, Mtb FBA confirm -3 and GDH-TPI counter-2 -2.
O=C(N/N=C1/C(=O)c2cccc3cccc1c23)c1ccc(Cl)cc1 was read as FBA Mtb inh 80*, 3CLpro inhibitor -4, BioA inh -2, GDH-TPI counter-1 8, FadD28 binding 1, Mtb FBA confirm 79* and GDH-TPI counter-2 62*.
CC(C)NC(=O)N1CC[C@@H]2[C@H]1c1cc(C#Cc3cccnc3)ccc1N(C)[C@@H]2CO was read as BioA inh 21.
COc1ccc(OC)c2c1CC(C)(C)NC2=O was read as FBA Mtb inh 74*, 3CLpro inhibitor 0, BioA inh 0, GDH-TPI counter-1 -3, FadD28 binding 2, Mtb FBA confirm 33* and GDH-TPI counter-2 32*.
Screening COCC#Cc1cnc2c(c1)C(=O)N([C@@H](C)CO)C[C@@H](C)[C@@H](CN(C)Cc1ccccc1F)O2 returned BioA inh 1.
For COc1ccc(C(=O)Oc2ccc3ccc(=O)oc3c2)cc1OC the results were FBA Mtb inh 41*, 3CLpro inhibitor 1, BioA inh -1, GDH-TPI counter-1 7, FadD28 binding -2, Mtb FBA confirm 147* and GDH-TPI counter-2 107*.
For CCCc1cc(=O)oc2cc(OC3CCCCC3=O)ccc12 (stereo not given) the results were FBA Mtb inh 45*, 3CLpro inhibitor -3, BioA inh -3, GDH-TPI counter-1 14, FadD28 binding -2, Mtb FBA confirm 26 and GDH-TPI counter-2 22*.
`C[C@@H]1CN([C@@H](C)CO)C(=O)c2cc(C3=CCCCC3)cnc2O[C@@H]1CN(C)C(=O)Cc1ccncc1` gave BioA inh 5.
COc1ccc(CNC(=O)C[C@@H]2C=C[C@@H](NS(=O)(=O)c3cccc(OC)c3)[C@H](CO)O2)cc1 was read as BioA inh -2.
Screening COc1ccc(CCNC(=O)CSc2nnc(CNc3ccc(Cl)cc3)o2)cc1OC returned FBA Mtb inh -1, 3CLpro inhibitor -2, BioA inh 0, GDH-TPI counter-1 -15 and FadD28 binding -5.
For Cc1onc(-c2ccccc2Cl)c1C(=O)Nc1cccc2cccnc12 the results were FBA Mtb inh -1, 3CLpro inhibitor 4, BioA inh 0, GDH-TPI counter-1 6 and FadD28 binding -7.
`Cc1cccn2c(=O)c3cc(C(=O)NCc4ccc(F)cc4)c(=N)n(CCCN4CCOCC4)c3nc12` gave FBA Mtb inh 80*, GDH-TPI counter-1 9, FadD28 binding -1, Mtb FBA confirm 81* and GDH-TPI counter-2 82*.
`CCCC1OC23CCCCC2C(C#N)(C(=N)O3)C1(C#N)C#N` (stereo not given) gave FBA Mtb inh 37*, 3CLpro inhibitor -1, BioA inh -3, GDH-TPI counter-1 1, FadD28 binding 1, Mtb FBA confirm 15, GDH-TPI counter-2 -2 and GDH-TPI DR >10.
COc1cc2c(cc1OC)CN(C(=O)[C@H]1[C@@H]3C(=O)O[C@@H](c4ccccc4)[C@@H](c4ccccc4)N3[C@@H](c3ccccc3OCCO)[C@]13C(=O)Nc1ccc(C#CC4(O)CCCCCC4)cc13)CC2 was read as BioA inh 1.
CCOC(=O)Cc1cc(=O)n2[nH]c(-c3ccccc3)c(-c3ccccc3)c2n1 was read as FBA Mtb inh 43*, 3CLpro inhibitor 2, BioA inh 2, GDH-TPI counter-1 4, FadD28 binding -2, Mtb FBA confirm 81* and GDH-TPI counter-2 67*.
For O=C(NCC1CCCO1)C1CCC(N2C(=O)c3ccccc3C2=O)CC1 (stereo not given) the results were FBA Mtb inh 1, 3CLpro inhibitor -5, BioA inh 0, GDH-TPI counter-1 4 and FadD28 binding -2.
Screening Cc1oc2cc(O)ccc2c(=O)c1-c1ccccc1 returned FBA Mtb inh 71*, 3CLpro inhibitor 2, GDH-TPI counter-1 24, FadD28 binding -1, Mtb FBA confirm 199* and GDH-TPI counter-2 161*.
Screening CCOc1cc(S(=O)(=O)NCc2ccccc2)c(OCC)cc1-n1cnnn1 returned FBA Mtb inh 49*, 3CLpro inhibitor -3, BioA inh 0, GDH-TPI counter-1 -7, FadD28 binding -2, Mtb FBA confirm 132* and GDH-TPI counter-2 111*.
`O=c1c2c(nc3c(-c4ccc(Cl)cc4)c[nH]n13)CCC2` gave FBA Mtb inh 44*, 3CLpro inhibitor -1, BioA inh 12, GDH-TPI counter-1 5, FadD28 binding -5, Mtb FBA confirm 32* and GDH-TPI counter-2 28*.
For CN1CCN(S(=O)(=O)c2ccc(N3CCN(C(c4ccccc4)c4ccccc4)CC3)nc2)CC1 the results were FBA Mtb inh 81*, 3CLpro inhibitor -3, BioA inh 3, GDH-TPI counter-1 4, FadD28 binding -2, Mtb FBA confirm active and GDH-TPI counter-2 173*.
Cc1cc2nc(-c3ccc(SCC(=O)Nc4nccs4)nc3)[nH]c2cc1C was read as FBA Mtb inh 0, 3CLpro inhibitor 4, BioA inh -2, GDH-TPI counter-1 11 and FadD28 binding -6.
Screening COCCCNC(=O)c1ccc2nc3ccccc3c(=O)n2c1 returned FBA Mtb inh 66*, 3CLpro inhibitor 1, BioA inh 0, GDH-TPI counter-1 13, FadD28 binding -1, Mtb FBA confirm 121* and GDH-TPI counter-2 106*.
Cc1ccc(N/N=C(\C#N)C(N)=S)c(C)c1 was read as FBA Mtb inh 2, 3CLpro inhibitor -4, GDH-TPI counter-1 11 and FadD28 binding 2.
`c1ccc2c(c1)ccc1ccccc12` gave FBA Mtb inh 5, BioA inh -2, GDH-TPI counter-1 9 and FadD28 binding 0.
